Source: PubChem BioAssay (The Scripps Research Institute Molecular Screening Center)
HGIII-sPLA2 inh: Blocks human group III sPLA2 activity. QFRET BODIPY PC-A2 liposome hydrolysis, fluorescence. inhibition, % at 12.2 µM. 370,000 compounds, 0.56% hits;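 active = inhibition above mean plus 3 SD of compounds lying within the high and low control bounds, cut at about 19% in these data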
Target sequence (Q9NZ20 whole entry, looked up): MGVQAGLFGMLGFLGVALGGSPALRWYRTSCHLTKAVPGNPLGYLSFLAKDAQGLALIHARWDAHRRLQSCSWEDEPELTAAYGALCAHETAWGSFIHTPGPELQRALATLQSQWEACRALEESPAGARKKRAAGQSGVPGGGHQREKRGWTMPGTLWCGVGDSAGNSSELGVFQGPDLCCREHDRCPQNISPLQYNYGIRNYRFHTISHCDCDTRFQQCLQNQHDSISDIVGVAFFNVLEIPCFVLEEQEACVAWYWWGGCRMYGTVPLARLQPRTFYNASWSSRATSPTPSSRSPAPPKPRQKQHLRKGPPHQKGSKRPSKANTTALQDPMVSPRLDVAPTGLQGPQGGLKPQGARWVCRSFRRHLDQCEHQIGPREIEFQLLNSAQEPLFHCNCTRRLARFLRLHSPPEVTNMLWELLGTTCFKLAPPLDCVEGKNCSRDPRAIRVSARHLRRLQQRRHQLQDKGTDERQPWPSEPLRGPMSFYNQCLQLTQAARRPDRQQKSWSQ
MsrA act: bovine methionine sulfoxide reductase A activation; purified bovine MsrA, absorbance read-out; activation, % at 10.6 µM; 360,000 compounds, 0.3% hits; in the data active = activation above about 7.5%
MsrA inhibitor: bovine MsrA inhibition; purified bovine MsrA, absorbance read-out; 360,000 compounds, 0.75% hits; inhibition, % at 15.5 µM
rCAG binder: molecules binding r(CAG) RNA repeats; 370,000 compounds, 1.3% hits; r(CAG) RNA repeat, TO-PRO-1 dye displacement fluorescence; AID 651821; inhibition, % at 3 µM;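 active = inhibition above the plate cutoff, the mean of all test compounds on that plate plus 3 SD, cut at about 35% in these data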;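 note: higher means more dye released from RNA so lower well fluorescence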
MsrA conf: confirmation of bovine MsrA inhibitors; shares compounds with MsrA inhibitor; purified bovine MsrA, absorbance read-out; inhibition, % at 15.5 µM; 2,300 compounds, 41% hits; AID 651822;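 note: coupled to thioredoxin reductase with NADPH and selenocystamine and DMSO as substrate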
Hits are given with their value. Rows were chosen to be rich in hits. Some 2.8% of all compounds tested hit in one or more screens of this group. Cut-off read from the data, not from the text of the source, unless noted: active = inhibition above about 4.5%; inactive = the rest.

Results for CC1(C)CC(=O)N(CC(=O)N2CCN(c3ccc(F)cc3)CC2)c2ccccc2S1(=O)=O ?
HGIII-sPLA2 inh: inactive; rCAG binder: inactive

How did CN(C)c1ccc(N=Nc2ccc(S(N)(=O)=O)cc2)cc1 do in these assays?
HGIII-sPLA2 inh: inactive; MsrA act: inactive; MsrA inhibitor: inactive; rCAG binder: inactive

What do the screens show for `COc1ccccc1C(=O)NC(=S)Nc1ccc(NC(=O)c2ccco2)cc1`?
HGIII-sPLA2 inh: inactive; MsrA act: inactive; MsrA inhibitor: 99.0; rCAG binder: inactive; MsrA conf: inactive

Results for Cc1nn(-c2ccc(F)cc2)c(Cl)c1/C=N/NC(=O)c1cccs1 ?
HGIII-sPLA2 inh: inactive; MsrA act: inactive; MsrA inhibitor: inactive; rCAG binder: inactive

How did CCc1c(C)nc2ncnn2c1Nc1ccc(C(C)=O)cc1 do in these assays?
HGIII-sPLA2 inh: inactive; MsrA act: inactive; MsrA inhibitor: 5.3; rCAG binder: inactive; MsrA conf: inactive

Results for C/C(=N\Nc1ccc(C(F)(F)F)cc1[N+](=O)[O-])C1CC1 ?
HGIII-sPLA2 inh: inactive; MsrA act: inactive; MsrA inhibitor: 9.2; rCAG binder: inactive; MsrA conf: 8.8

Results for O=C(N/N=C/c1ccc(N2CCOCC2)cc1)c1ccncc1 ?
HGIII-sPLA2 inh: inactive; MsrA act: inactive; MsrA inhibitor: 5.0; rCAG binder: inactive; MsrA conf: 5.0

How did COc1ccc(CN2C(=O)c3ccccc3C2=O)cc1C(=O)O do in these assays?
HGIII-sPLA2 inh: inactive; MsrA act: inactive; MsrA inhibitor: inactive; rCAG binder: inactive

Results for O=C(NCc1cccnc1)c1cc(C2CCCN(C(=O)c3ccccn3)C2)on1 (configuration not stated) ?
HGIII-sPLA2 inh: inactive; MsrA act: inactive; MsrA inhibitor: 48; rCAG binder: inactive; MsrA conf: inactive

Results for COC(=O)C1=CN(Cc2ccc(OC)c(OC)c2)C=C(C(=O)OC)C1c1cccc(O)c1 ?
HGIII-sPLA2 inh: inactive; MsrA act: inactive; MsrA inhibitor: inactive; rCAG binder: inactive

How did O=C(N/N=C/c1cccs1)c1ccc(NC(=O)c2ccccc2Cl)cc1 do in these assays?
HGIII-sPLA2 inh: inactive; MsrA act: inactive; MsrA inhibitor: 4.8; rCAG binder: inactive; MsrA conf: inactive

Results for CC(C)(C)NC(=O)N1CCN(c2nc3ccc(Cl)cc3s2)CC1 ?
HGIII-sPLA2 inh: inactive; MsrA act: inactive; MsrA inhibitor: inactive; rCAG binder: inactive

What do the screens show for `CCOc1cc(S(=O)(=O)N(CC)CC)c(OCC)cc1-n1cnnn1`?
HGIII-sPLA2 inh: inactive; MsrA act: inactive; MsrA inhibitor: 25.2; rCAG binder: inactive; MsrA conf: 22.5

How did CCc1nnc(NS(=O)(=O)c2ccc(NC(=S)NC(=O)/C=C/c3ccc(OC)cc3)cc2)s1 do in these assays?
HGIII-sPLA2 inh: inactive; MsrA act: inactive; MsrA inhibitor: inactive; rCAG binder: inactive

How did COC(=O)N/N=C/c1ccc(-c2cc(Cl)cc(Cl)c2)o1 do in these assays?
HGIII-sPLA2 inh: inactive; MsrA act: inactive; MsrA inhibitor: inactive; rCAG binder: inactive

How did COc1cccc(/C=N/NC(=O)c2cc3c(OC)cccc3[nH]2)c1OC do in these assays?
HGIII-sPLA2 inh: inactive; MsrA act: inactive; MsrA inhibitor: 5.3; rCAG binder: inactive; MsrA conf: inactive

Results for O=C1C2CC(O)CN2C(=S)N1Cc1ccccc1 (configuration not stated) ?
HGIII-sPLA2 inh: inactive; MsrA act: inactive; MsrA inhibitor: inactive; rCAG binder: inactive

Results for CC(SC(C)C(=O)NN=Cc1c[nH]c2ccccc12)C(=O)NN=Cc1c[nH]c2ccccc12 (configuration not stated) ?
HGIII-sPLA2 inh: inactive; MsrA act: inactive; MsrA inhibitor: 5.0; rCAG binder: inactive; MsrA conf: inactive

How did CN(C)CCCN1C(=O)c2cccc3c([N+](=O)[O-])ccc(c23)C1=O do in these assays?
HGIII-sPLA2 inh: inactive; MsrA act: inactive; MsrA inhibitor: 18; rCAG binder: inactive; MsrA conf: 10

How did CCN(CC)c1ccc(C=Nc2cccc(S(=O)(=O)N3CCOCC3)c2)c(O)c1 do in these assays?
HGIII-sPLA2 inh: inactive; MsrA act: inactive; MsrA inhibitor: 5.8; rCAG binder: inactive; MsrA conf: 5.2

Results for COc1cc(/C=C(\CC(=O)O)c2nc3ccccc3s2)cc(OC)c1O ?
HGIII-sPLA2 inh: inactive; MsrA act: inactive; MsrA inhibitor: inactive; rCAG binder: inactive

What do the screens show for `CCCCCCSC1=C(C#N)C(=O)NC2(CCCCC2)S1`?
HGIII-sPLA2 inh: inactive; MsrA act: inactive; MsrA inhibitor: 5.2; rCAG binder: 70; MsrA conf: inactive

How did O[C@@H]1Cc2ccccc2O[C@H]1c1ccccc1 do in these assays?
HGIII-sPLA2 inh: inactive; MsrA act: inactive; MsrA inhibitor: inactive; rCAG binder: inactive

Results for Nc1ccc(C(=O)CC(=O)Nc2ccc(Cl)cc2)cc1 ?
HGIII-sPLA2 inh: inactive; MsrA act: inactive; MsrA inhibitor: 5.0; rCAG binder: inactive; MsrA conf: inactive

Results for Cc1ccc(NC(=O)CN(C)C(=O)c2nn(C)c(=O)c3ccccc23)cc1 ?
HGIII-sPLA2 inh: inactive; MsrA act: inactive; MsrA inhibitor: inactive; rCAG binder: inactive

How did CCOC(=O)/C(C#N)=C/c1cn(CCC(=O)O)nc1-c1ccccc1 do in these assays?
HGIII-sPLA2 inh: inactive; MsrA act: inactive; MsrA inhibitor: inactive; rCAG binder: inactive

How did CC1CCN(N=Nc2nc3c([nH]2)c(=O)n(C)c(=O)n3C)CC1 do in these assays?
HGIII-sPLA2 inh: inactive; MsrA act: inactive; MsrA inhibitor: 7.8; rCAG binder: inactive; MsrA conf: 5.5

What do the screens show for `Cc1ccc(C)n1-n1c(C)nc2scc(-c3cccs3)c2c1=O`?
HGIII-sPLA2 inh: inactive; MsrA act: inactive; MsrA inhibitor: 29; rCAG binder: inactive; MsrA conf: 25

Results for O=C(N/N=C/c1ccc(N2CCOCC2)cc1)c1ccc(NS(=O)(=O)c2cccs2)cc1 ?
HGIII-sPLA2 inh: inactive; MsrA act: inactive; MsrA inhibitor: 6.8; rCAG binder: inactive; MsrA conf: 6.4

Results for C=CCSc1nc2sc3c(c2c(=O)n1-c1ccccc1)CCN(C)C3 ?
HGIII-sPLA2 inh: inactive; MsrA act: inactive; MsrA inhibitor: 4.9; rCAG binder: inactive; MsrA conf: inactive

How did COc1ccc(/C=N/Nc2nccnc2Cl)cc1 do in these assays?
HGIII-sPLA2 inh: inactive; MsrA act: inactive; MsrA inhibitor: 4.7; rCAG binder: inactive; MsrA conf: inactive

What do the screens show for `C(=C\c1ccco1)/c1nc2ccccc2[nH]1`?
HGIII-sPLA2 inh: inactive; MsrA act: inactive; MsrA inhibitor: 5.6; rCAG binder: inactive; MsrA conf: 4.9

How did COc1ccc([C@H]2N[C@]3(CCCN(Cc4ccco4)C3=O)[C@H]3C(=O)N(Cc4ccccc4)C(=O)[C@@H]23)cc1 do in these assays?
HGIII-sPLA2 inh: inactive; MsrA act: inactive; MsrA inhibitor: inactive; rCAG binder: inactive

What do the screens show for `O=C(N/C(=C\c1ccc(Cl)cc1)C(=O)N1CCOCC1)c1ccco1`?
HGIII-sPLA2 inh: inactive; MsrA act: inactive; MsrA inhibitor: inactive; rCAG binder: inactive

What do the screens show for `CCOc1cc2c(cc1OCC)C(c1ccccc1OC)OC(=O)C2` (configuration not stated)?
HGIII-sPLA2 inh: inactive; MsrA act: inactive; MsrA inhibitor: inactive; rCAG binder: inactive

What do the screens show for `CN1CCN(S(=O)(=O)Cc2ccccc2Cl)CC1`?
HGIII-sPLA2 inh: inactive; MsrA act: inactive; MsrA inhibitor: inactive; rCAG binder: inactive

What do the screens show for `CCN1CCN(c2cc(C)c3cc(NC(=O)CCC(=O)N4CCN(c5ccccc5OC)CC4)ccc3n2)CC1`?
HGIII-sPLA2 inh: inactive; MsrA act: inactive; MsrA inhibitor: inactive; rCAG binder: inactive

What do the screens show for `CCOC(=O)c1c(C)[nH]c(C(=O)N/N=C\c2ccccc2O)c1C`?
HGIII-sPLA2 inh: inactive; MsrA act: inactive; MsrA inhibitor: inactive; rCAG binder: inactive
